Assay [1] in a line: Cell Viability - BJ (AID 421).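 Further: potency means the concentration at half of the fitted maximal effect; cells exposed to compound for 40 hours at 37 °C before readout.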 The conditions noted are these: BJ fibroblast viability, qHTS. An outline of the steps: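 Normal human BJ foreskin fibroblasts, 1500/well in complete medium, treated 40 hr at 37 °C. Cellular ATP by CellTiter-Glo luminescence; normalized to DMSO and 100 uM tamoxifen, AC50 from Hill fit.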
Assay [2] is described as follows: Cell Viability - Jurkat (AID 426;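 active means dose-dependent loss of cell ATP signal giving a full or clear fitted curve, ranked by lower potency value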;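 further: potency means the concentration at half of the fitted maximal effect; cells exposed to compound for 40 hours at 37 °C before ATP read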). The conditions noted are these: qHTS. An outline of the steps: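 Cells of the human T-cell leukemia line Jurkat (E6-1) are seeded at 5000 per well, treated with compound across a concentration range for 40 hours at 37 °C, then lysed with CellTiter-Glo; luminescence reports ATP.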
Assay [3] can be described thus: Cell Viability - HepG2 (AID 433).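 Further: potency means the concentration at half of the fitted maximal effect; potency for ATP loss meaning cytotoxicity.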 The conditions noted are these: qHTS. An outline of the steps:
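HepG2 cells, 1500 per well, treated 40 hr at 37 °C in complete medium; viability from intracellular ATP by CellTiter-Glo luminescence. Normalized to DMSO and 100 uM tamoxifen; AC50 from Hill fit of qHTS concentration-response.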
(In general: In qHTS, concentration-response curves come from the screen itself.)

A short description of assay [4]: Cell Viability - MRC5 (AID 434).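 Further: potency means the concentration at half of the fitted maximal effect; potency reflects cytotoxicity seen as loss of intracellular ATP.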 Particulars: MRC5 lung fibroblast viability, qHTS. In short, it runs like this: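 AC50 values come from Hill-equation fits of intracellular ATP loss, measured by CellTiter-Glo luminescence. Normal lung fibroblasts (MRC5) had 40 hr compound treatment at 37 C, normalized between DMSO and 100 uM tamoxifen.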
Assay [5] in a line: Cell Viability - SK-N-SH (AID 435).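 Further: potency means the concentration at half of the fitted maximal effect; compound exposure lasted 40 h at 37 °C.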 The conditions noted are these: SK-N-SH neuroblastoma cell viability qHTS. In short, it runs like this: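 SK-N-SH neuroblastoma cells (1500/well) treated 40 h at 37 °C in complete medium; viability read as cellular ATP by CellTiter-Glo luminescence. Normalized to DMSO and 100 uM tamoxifen; AC50 from Hill fits of qHTS concentration-response.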

The target of assay [6] is Mitogen-activated protein kinase 10 (Mus musculus) (UniProt Q61831). The experiment in a line: JNK3 AlphaScreen Assay (AID 530; active means well fitted curve in either direction with a large enough effect, not every such curve was filed as active;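 further: kinase came from lysate of stimulated human HepG2 cells; signal reports phosphorylation of biotinylated GST-cJun 1-79 at Ser73 with 10 µM ATP; on the % scale 0 is the no-effect control and ±100 the full control effect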). The conditions noted are these: JNK3 lysate, c-Jun phosphorylation; series mostly up to 57.1 µM. An outline of the steps:
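qHTS titrations with 15 min compound pre-incubation before adding ATP (10 uM final). Read-out: AlphaScreen of Ser73-phosphorylated biotin-GST-cJun using HepG2 lysate JNK3 activated by IL-1β and TNFα.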
(In general: Alpha assays give light when donor and acceptor beads are brought close together.)

Assay [7] is described as follows: Cell Viability - NIH 3T3 (AID 541; active means well fitted curve in the direction sought with a large enough effect; an effect the other way counts as inactive or inconclusive; further: nearly all actives have a fitted effect of over 25% in size; further: potency means the concentration at half of the fitted maximal effect;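 on activity change, negative = cytotoxicity: plate controls were DMSO alone for no effect and tamoxifen positive control for full effect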). Particulars: NIH 3T3 cell viability, qHTS; activity change, negative = cytotoxicity: at 92.2 µM (top of the series). An outline of the steps:
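Cells seeded at 1000/well, rested 5 hr at 37 °C, then dosed and incubated 40 hr at 37 °C. CellTiter-Glo added, 20 min room temperature, luminescence read. AC50 by Hill fit.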

The nature of assay [8]: Cell Viability - HUV-EC-C (AID 542; active means well fitted curve in the direction sought with a large enough effect; an effect the other way counts as inactive or inconclusive; further: on the % scale 0 is the no-effect control and ±100 the full control effect; nearly all actives have a fitted effect of over 35% in size). Particulars: HUV-EC-C endothelial cell viability, qHTS; series mostly up to 92.2 µM. An outline of the steps: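 Cells were seeded at 1000 per well and incubated 5 hr at 37 °C before compound addition. After 40 hr at 37 °C, CellTiter-Glo reagent was added for 20 min and luminescence read. AC50 values came from Hill-equation modelling.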

Assay [9] in a line: Cell Viability - N2a (AID 540; active means well fitted curve in the direction sought with a large enough effect; an effect the other way counts as inactive or inconclusive;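 further: cells exposed to compound for 40 h at 37 °C; plate controls were DMSO alone for no effect and tamoxifen control for full effect; nearly all actives have a fitted effect of over 45% in size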). Particulars: N2a mouse neuroblastoma cell viability; activity change, negative = cytotoxicity: at 92.2 µM (top of the series). In short, it runs like this:
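Cytotoxicity was scored as loss of cellular ATP in N2a cells, a mouse neuroblastoma line. Compounds are applied in a qHTS concentration series for 40 hr at 37 °C.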

Records with an inconclusive call do not appear. Unmarked numbers belong to inactive results. Calls of active or inactive are those of the source. Unless noted, the call rests on the fitted dose curve. Bounds are passed on as bounds.

Turning to `C1CCC2OC2C1` (configuration not stated), the Potency in [1], in [2], in [3], in [4] and in [5] was above 92 µM in each case. Moreover, in assay [6], the compound was classed as inactive. Further, the Potency result in assay [7] and in assay [8] was “inactive” in each case.
As to `C=C(C)OC(C)=O`, the Potency in assay [1], in assay [2], in [3], in assay [4] and in assay [5] was above 92 µM each time. For the same compound, in assay [6], the compound was called inactive. Also, the Potency result in assay [8] is “inactive”.
As to `CCCCN(CCO)CCCC`, the Potency in [1], in assay [2], in [3], in assay [4] and in assay [5] was above 92 µM in each case. Besides, the compound was called inactive in assay [6]. For the same compound, in assay [9], the activity change, negative = cytotoxicity is -15.2%. Further, the Potency result in assay [7] and in [8] was “inactive” each time.
For `CCCCCCO`, the Potency in [1], in assay [2], in assay [3], in assay [4] and in assay [5] was above 92 µM throughout. For the same compound, the outcome in assay [6] was inactive. Moreover, in [9], the activity change, negative = cytotoxicity is 4.85%. The Potency entry in assay [7] and in assay [8] was “inactive” each time.
As for `CCc1ccccc1O`, the Potency in [1], in assay [2], in assay [3], in assay [4] and in assay [5] was above 92 µM throughout. In assay [6], the call was inactive. Also, the Potency entry in assay [7] was “inactive”.
As for `Cc1cccc(C(=O)O)c1`, the Potency in [1], in [2], in [3], in [4] and in assay [5] was above 92 µM each time. Moreover, in [6], the compound was classed as inactive. For the same compound, the activity change, negative = cytotoxicity in [9] is -7%. The Potency entry in assay [7] and in [8] was “inactive” in each case.
As for `CCOc1ccc(NC(C)=O)cc1N`, the Potency in [1], in assay [2], in [3], in assay [4] and in assay [5] was above 92 µM in each case. Moreover, the compound was called inactive in assay [6]. Further, the activity change, negative = cytotoxicity in assay [9] was -12.5%. The Potency result in [7] and in [8] was “inactive” throughout.
With `O=C(O)c1ccccc1C(=O)O`, the Potency in assay [1], in assay [2], in assay [3], in assay [4] and in assay [5] was above 92 µM in each case. In [6], the call was inactive. Further, the activity change, negative = cytotoxicity in assay [9] is 1.25%. In addition, the Potency entry in assay [7] and in assay [8] was “inactive” each time.
`CCCCCCC(=O)O`: the Potency in [1], in assay [2], in [3], in assay [4] and in assay [5] was above 92 µM in each case. For the same compound, the compound was called inactive in assay [6]. Also, in assay [9], the activity change, negative = cytotoxicity is -3.74%. Moreover, the Potency entry in [7] and in assay [8] was “inactive” each time.
As for `C=C(C)C(=O)OCCCCCC`, the Potency in assay [1], in assay [2], in assay [3], in assay [4] and in assay [5] was above 92 µM each time. In addition, in assay [6], the result was inactive. Moreover, the activity change, negative = cytotoxicity in assay [9] is -2.36%. In addition, the Potency result in assay [7] and in assay [8] was “inactive” each time.
`Clc1cc(Cl)cc(Cl)c1`: the Potency in [1], in assay [2], in assay [3], in assay [4] and in assay [5] was above 92 µM each time. Also, the result in assay [6] was inactive. Further, the activity change, negative = cytotoxicity in [9] is 4.86%. In addition, the Potency result in assay [7] and in [8] was “inactive” throughout.
As to `CCC(=O)/C=C/C1C(C)=CCCC1(C)C` (configuration not stated), the Potency in [1], in assay [2], in [3], in assay [4] and in assay [5] was above 92 µM throughout. For the same compound, in [6], the call was inactive. In addition, the activity change, negative = cytotoxicity in [9] is -6.46%. In addition, the Potency result in [7] and in assay [8] was “inactive” in each case.
Take `O=Cc1ccc(C(=O)O)cc1`: the Potency in assay [1], in assay [2], in assay [3], in [4] and in [5] was above 92 µM throughout. Also, the call in [6] was inactive. Besides, the activity change, negative = cytotoxicity in assay [9] is -12.7%. The Potency result in assay [7] and in [8] was “inactive” in each case.
As to `CCOC(=O)C(C)C(C)=O` (configuration not stated), the Potency in [1], in [2], in [3], in [4] and in [5] was above 92 µM in each case. Moreover, the compound was called inactive in assay [6]. Further, the activity change, negative = cytotoxicity in assay [9] was 0.646%. The Potency entry in assay [7] and in assay [8] was “inactive” throughout.
For `O=C(Cl)c1cccc([N+](=O)[O-])c1`, the Potency in [1], in assay [2], in assay [3], in assay [4] and in assay [5] was above 92 µM each time. Further, the compound was classed as inactive in assay [6]. For the same compound, the activity change, negative = cytotoxicity in [9] was 5.21%. Further, the Potency result in assay [7] and in [8] was “inactive” each time.
`CC(C)=C1CCC(C)CC1=O` (configuration not stated): the Potency in [1], in assay [2], in [3], in [4] and in assay [5] was above 92 µM each time. The compound was classed as inactive in assay [6]. In addition, the activity change, negative = cytotoxicity in [9] was -3.2%. Also, the Potency result in assay [7] and in assay [8] was “inactive” each time.
`CCN(C(=O)N(CC)c1ccccc1)c1ccccc1`: the Potency is above 92 µM in [1]; above 92 µM in [2]; above 92 µM in assay [3]; above 92 µM in [4]; above 92 µM in [5]; 7.94 µM (active) in assay [7]. Also, the outcome in assay [6] was inactive. The Potency entry in assay [8] is “inactive”.
On to `O=C(Cl)c1ccccc1[N+](=O)[O-]`, for which the Potency in assay [1], in assay [2], in [3], in assay [4] and in assay [5] was above 92 µM each time. Moreover, the outcome in assay [6] was inactive. In addition, the activity change, negative = cytotoxicity in assay [9] is 0.882%. For the same compound, the Potency result in assay [7] and in assay [8] was “inactive” throughout.
With `CC(C)Nc1ccccc1`, the Potency in assay [1], in assay [2], in [3], in assay [4] and in assay [5] was above 92 µM throughout. In addition, the call in assay [6] was inactive. In assay [9], the activity change, negative = cytotoxicity is -9.13%. Further, the Potency result in [7] and in assay [8] was “inactive” in each case.
In the case of `CCC=O`, the Potency in assay [1], in [2], in assay [3], in assay [4] and in assay [5] was above 92 µM throughout. Also, the compound was classed as inactive in assay [6]. For the same compound, the Potency result in assay [7] and in assay [8] was “inactive” each time.
As for `CC(=O)c1ccccc1[N+](=O)[O-]`, the Potency in assay [1], in assay [2], in [3], in [4] and in [5] was above 92 µM each time. The compound was classed as inactive in assay [6]. Further, the activity change, negative = cytotoxicity in [9] was -16.5%. Besides, the Potency entry in assay [7] and in [8] was “inactive” in each case.

The record behind these values is PubChem BioAssay (NCATS).
